Out of some 340,000 compounds screened, about 8,500 (2.5%) were called active.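 How the source made its calls: active means melting temperature shift of at least 10% of the positive control shift, at one fixed dose; inactive means the rest.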 The entries come from a sample that favours actives as a whole.
Test system: Glutamate receptor ionotropic, NMDA 3A (GRIN3A) ligand-binding domain
Assay: binders of NR3A ligand-binding domain, primary screen, biophysical, differential scanning fluorimetry, uHTS (AID 1259313)
Conditions: NR3A LBD differential scanning fluorimetry, at 25 µM, active compounds read high, 0% = protein alone, 100% = glycine-bound protein

Tm shift relative to glycine control, inactive:
COC(=O)C1=C(Nc2ccc(C)cc2)C=C(C)C(C(=O)OC)C1c1ccc(F)cc1 (centres undefined) 2.17%
CC1Cc2ccccc2N1CC(=O)Nc1ccc2c(c1)OC(F)(F)O2 (centres undefined) -9.28%
CCOc1ccccc1NC(=O)Cn1ncc2ccc([N+](=O)[O-])cc21 1.06%
Cc1cccc(C(=O)Nc2ccc3c(c2)C(=O)N(CC(C)C)C3=O)c1 0.17%
c1ccc(C(=NNc2nc3ccccc3s2)c2ccccn2)cc1 -7.5%
COCCNC(=S)N/N=C/c1c(C)[nH]c2ccccc12 -4.38%
Cc1csc(NC(=O)CSc2nc(=O)cc(N)n2-c2ccc(F)cc2)n1 -0.09%
CN(C)c1nc(=Nc2cccc(Cl)c2)ss1 -11%
O=C(/C=C/c1cn(-c2ccccc2)nc1-c1ccc2c(c1)OCCO2)NCCCN1CCOCC1 -0.74%
CC[C@]12c3[nH]c4cc(CCC(=O)N(C)C)ccc4c3CCN1C(=O)[C@@H](CC(=O)NCC13CC4CC(CC(C4)C1)C3)C[C@@H]2C(=O)N1CCN(C(=O)C2CC2)CC1 -2.56%
FC(F)(F)c1cccc(N/N=C/c2ccccc2)c1 6.56%
O=C(NCC1(N2CCCCC2)CCCCC1)c1cccc(S(=O)(=O)Nc2ccccc2Cl)c1 -0.85%
C/C(=C/C(=O)N1CCN(C)CC1)C(=O)O -0.35%
CCN1C(=O)C(C(=O)NC(C)c2ccccc2)C2CC1(C)Oc1ccccc12 (centres undefined) -1.26%
COc1cc(Cl)c(C)cc1NC(=O)[C@@H]1CCCN1C(=O)c1cccs1 -1.61%
Cc1ccc(NC(=O)c2cccc(S(=O)(=O)N3CCCc4ccccc43)c2)nc1 2.57%
Cc1nc(SCC(=O)c2ccccc2)c([N+](=O)[O-])[nH]1 -0.87%
CCC1(CC)NC(=O)N(Cc2nc3ccccc3s2)C1=O -0.61%
Cc1nn(Cc2ccccc2)c2c1C(c1ccccc1)C(C#N)=C(N)O2 (centres undefined) 2.39%
Cc1cc(C)nc(NS(=O)(=O)c2ccc(N/C=C\C(=O)c3cccs3)cc2)n1 -2.02%
COc1cc([N+](=O)[O-])ccc1NC(=O)COC(=O)CCOc1ccc(C)cc1 2.57%
CC(=O)Nc1ccc(C(=O)CSc2nc3ccc(C)cc3[nH]2)cc1 -17.4%
O=C(NCc1ccc2c(c1)OCO2)C12CC3CC(CC(C3)C1)C2 -0.27%
Cc1ccc(Oc2cnn(-c3ccccc3)c(=O)c2Br)cc1 -1.23%
CCCN(CCC)C(=S)Nc1cc(C(=O)OC)ccc1C(=O)OC -5.25%
CC(C)CNC(=O)COC(=O)c1ccccc1OCC(=O)Nc1ccc(Br)cc1 0.17%
COC(=O)c1cc(NC(=O)c2cc(C(C)(C)C)nn2Cc2cccc(C)c2)ccc1N1CCOCC1 -0.21%
O=C(COc1ccccc1F)Nc1nc(-c2ccccn2)cs1 -41.9%
CCOC(=O)c1ccccc1NC(=O)CSc1nc2ccccc2c(=O)[nH]1 -1.86%
N#CC1=C(N)Oc2cc(N)ccc2C1c1ccccc1 (centres undefined) -2.17%
N#Cc1cc([N+](=O)[O-])ccc1NC(=O)COC(=O)c1cnccn1 0.45%
Cc1ccc2cc(C)c(N3CCC(C)CC3)nc2c1 3.71%
CCCn1c(=O)c2c(C(F)(F)F)cc(-c3cccs3)nc2n(CCC)c1=O 0.77%
Cc1ccc(CNC(=O)CCS(=O)(=O)c2ccc3c(c2)CC(C)N3C(=O)C2CC2)o1 (centres undefined) -0.09%
Cc1nn(-c2ccccc2)c2c1C(c1ccc(F)cc1)C(C#N)=C(N)O2 (centres undefined) -4.31%
Cc1ccccc1NC(=S)NNC(=O)c1cccc(Br)c1 -6.22%
O=C(Cc1cccs1)Nc1ccc([N+](=O)[O-])cc1 0.1%
Nc1nc(SCC(=O)Nc2ccc(Cl)cc2C(F)(F)F)n[nH]1 0.67%
O=C(CCN1CCCCC1)N=Nc1c(O)[nH]c2ccccc12 -1%
COc1ccccc1NC(=O)c1cc(N2C(=O)C3C4CCC(C4)C3C2=O)ccc1Cl (centres undefined) -3.68%
CCc1nc(SCC(=O)NNC(=O)c2ccc(C)cc2)c2ccccc2n1 -0.6%
OCC[C@H]1C[C@H](O)[C@@H](O)[C@]2(CCc3ccccc3O2)O1 1.78%
OCC1(Cc2ccccc2C(F)(F)F)CCN(Cc2ccncc2)CC1 -1.43%
CC(C)N(c1ccccc1)c1ncnc(NCCC(=O)O)c1[N+](=O)[O-] -4.26%
Cc1cccc(OCc2nnc(SCn3nnc4ccccc4c3=O)o2)c1 -0.61%
COc1cc(-c2c(-c3ccc4c(c3)OCO4)noc2C)ccc1F -2.27%
O=C(CC(c1ccccc1)c1ccccc1)NCC(O)c1ccc([N+](=O)[O-])cc1 (centres undefined) -6.68%
CCn1c(=S)[nH]c2cc(S(=O)(=O)N3CCOCC3)ccc21 2.56%
NC(=O)c1ccsc1NC(=O)COC(=O)COc1ccc(C=O)cc1 -1%
COC(=O)c1ccccc1SC1CC(=O)N(c2cccc(C)c2)C1=O (centres undefined) -2.37%
NCCN1CCN2C(=O)CN(C(=O)c3ccccc3)CC12 (centres undefined) -1.42%
O=C(NNC(=S)NC(=O)c1cn(-c2ccccc2)nc1-c1ccccc1)c1ccncc1 -4.35%
O=C(CN1CCOCC1)N/N=C/c1ccc(-c2ccc(Br)cc2)o1 -2.4%
Cc1ccccc1NC(=O)CSc1nc2ccc(Nc3nc(N4CCOCC4)nc(N4CCOCC4)n3)cc2s1 -1.11%
CC1CN(CC(=O)NC(C)c2ccccc2)CC(C)O1 (centres undefined) -1.03%
COc1ccc(NC(=O)COC(=O)CNC(=O)C2CCCCC2)cc1 -0.45%
Cc1c(CC(=O)N2CCN(C(=O)C3COc4ccccc4O3)CC2)c(=O)oc2c(O)c(O)ccc12 (centres undefined) 1.85%
Cc1c(S(=O)(=O)NCc2ccccc2)c(=O)n(C)c(=O)n1C -0.41%
CC(C)(C)n1ncc2c(=O)n(Cc3c(Cl)cccc3Br)cnc21 -3.98%
CC(=O)C1=C(C)NC(C)=C(C(C)=O)C1c1cn(-c2ccccc2)nc1-c1cccs1 -4.58%
COc1ccc(Br)cc1C(=O)Nc1cccc(C)c1C -2.13%
CC(=O)C(CC(=O)N1CCCC1)C(=O)Nc1ccc(Cl)cc1 (centres undefined) -1.13%
CCN1C(=O)[C@H]2[C@@H](c3ccc(-c4ccc(OC)cc4)cc3)N[C@@](Cc3ccccc3)(C(=O)OC)[C@H]2C1=O -3.39%
Cc1ccc(S(=O)(=O)c2nnn3c2nc(N2CCN(c4ccccn4)CC2)c2ccccc23)cc1 5.05%
COC(=O)Cn1cnc2scc(-c3ccc(C)c(C)c3)c2c1=O 0%
Oc1ccc(-c2nc3ccccc3nc2-c2ccc(O)cc2O)c(O)c1 -6.22%
COc1ccc(-n2c(SCC(=O)NCc3ccco3)nnc2-c2c[nH]c3ccccc23)cc1 -3.71%
COc1ccc(CCNC(=O)Cc2ccc(C)cc2)cc1OC -3.8%
Cc1cc(NC(=O)c2cc3ccccc3o2)no1 2.81%
Cc1ccc(C(=O)Cn2cc([N+](=O)[O-])nc2C)cc1 2.36%
CC(C)CN1CCNC(=O)C1CC(=O)N(C)CC1CCOCC1 (centres undefined) 0.85%
O=S(=O)(Nc1ccc2cn[nH]c2c1)c1ccccc1 -1.96%
O=C(NCCc1ccccc1)C(=O)NCC1OCCN1S(=O)(=O)c1cccs1 (centres undefined) 5.49%
Cc1ccccc1-n1nnnc1SCCCC(=O)c1ccc(F)cc1 3.17%
COc1ccc(CN2CCNC(=O)C2CC(=O)N(C)Cc2ccccn2)cc1OC (centres undefined) 2.19%

Tm shift relative to glycine control, active:
O=C(/C=C/c1ccc2c(c1)OCCO2)c1ccc(O)cc1 13.4%
COc1ccc(NS(=O)(=O)c2cc(NC(=O)CC(=O)c3ccc([N+](=O)[O-])cc3)ccc2C)cc1 24%
CC(=O)Nc1ccc(Nc2nc3c(S(=O)(=O)c4ccc(C)c(C)c4)nnn3c3ccccc23)cc1 14.7%
O=C(CSc1ccccc1)Nc1ccc(NC(=O)c2ccco2)cc1 11.8%
Cc1ccc(NC(=O)Nc2cc(-c3ccccc3)nn2C)cc1Cl 47.8%
O=C(Nc1ccc2c(c1)CCC2)c1cccc(S(=O)(=O)Nc2ccccc2Cl)c1 14.9%
CCOC(=O)c1c(-c2ccccc2)oc2cc(Br)c(O)cc12 13.8%
S=C(NCC1COc2ccccc2O1)Nc1ccc(Br)cc1 (centres undefined) 14.7%
O=C(CSc1ccccc1)Nc1ccc(C(=O)Nc2cccc(O)c2)cc1 29.4%
Cc1ccc(O)c(NC(=S)NC(=O)COc2ccc(Br)cc2)c1 16.9%
COc1cccc(CNS(=O)(=O)c2ccc3c(c2)N(C(C)=O)CCS3)c1 11.5%
NS(=O)(=O)c1ccc(NC(=S)Nc2ccc(Br)c(Cl)c2)cc1 26.7%
Fc1ccc(NC(=S)N2CCc3[nH]c4ccccc4c3C2)cc1 13.3%
COc1ccccc1NC(=O)Nc1nc(CC(=O)Nc2ccccc2F)cs1 27.7%
Cc1ccc(-n2nc3ccc(NC(=O)/C=C/c4ccco4)cc3n2)cc1C 32.1%
Cc1cc(Cl)ccc1OCCCC(=O)NCc1ccncc1 21.3%
COc1ccc([C@H]2CC(=O)C=C(/C=C/c3ccc(Cl)cc3)C2)cc1 25.2%
O=C(Nc1c(Cl)cccc1Cl)C1CCC1 12.7%
O=C(N/N=C/c1cccc(O)c1)c1cc2c(ccc3ccccc32)o1 25.4%

From PubChem BioAssay AID1259313 (Sanford-Burnham Center for Chemical Genomics, 2017)
